The record followed here is PubChem BioAssay.

The source made the active and inactive calls.

The target of one experiment is Albumin (Bos taurus) (UniProt P02769). As to the kind of experiment: compounds binding labelled BSA control protein – biochemical, small-molecule microarray, Alexa647 label, 635/667 nm fluorescence, artefact control for SMM control protein annotation, profiling panel (AID 1118).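 Further: score merges 667 nm emission intensity and signal-to-noise per printed compound spot.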 To be noted: BSA-A647 binding, fluorescence 635 nm, higher = more signal.
Albumin (Bos taurus), sequence (P02769 whole entry, looked up): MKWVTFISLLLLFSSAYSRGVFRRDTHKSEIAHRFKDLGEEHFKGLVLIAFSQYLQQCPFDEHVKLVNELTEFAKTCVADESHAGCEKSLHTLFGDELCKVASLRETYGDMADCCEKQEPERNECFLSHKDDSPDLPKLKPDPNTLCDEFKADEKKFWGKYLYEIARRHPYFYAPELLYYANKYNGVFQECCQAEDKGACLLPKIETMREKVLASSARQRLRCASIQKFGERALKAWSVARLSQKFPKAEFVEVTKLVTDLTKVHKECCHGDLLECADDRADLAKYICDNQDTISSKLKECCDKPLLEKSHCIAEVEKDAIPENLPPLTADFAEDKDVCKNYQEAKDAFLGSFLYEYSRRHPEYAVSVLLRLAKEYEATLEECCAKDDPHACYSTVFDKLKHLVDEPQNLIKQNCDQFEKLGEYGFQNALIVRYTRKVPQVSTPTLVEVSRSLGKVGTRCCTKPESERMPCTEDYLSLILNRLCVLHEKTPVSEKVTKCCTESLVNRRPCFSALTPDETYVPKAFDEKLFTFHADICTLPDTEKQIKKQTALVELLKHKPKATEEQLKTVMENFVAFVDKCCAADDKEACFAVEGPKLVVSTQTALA
Experiment [1] in a line: probe aXIP binding to arrayed compounds – biochemical, NeuroSMM set, 635/667 nm fluorescence, primary screen (AID 1119).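 Further: probe is the protein aXip251-270 applied at 1 µg/mL to compound-printed slides; binding of probe to printed compounds measured as 667 nm fluorescence plus signal to noise.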 Conditions: small-molecule microarray, higher = more signal, called active from +8 up or from −8 down.
Experiment [2] in a line: probe aNOTCH3 binding on compound microarray – biochemical, small-molecule microarray, 635/667 nm fluorescence, primary screen (AID 1120).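 Further: probe is a biotin-tagged antibody raised against NOTCH3 rather than NOTCH3 protein; score merges spot fluorescence near 667 nm with spot signal to noise.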 Conditions: higher = more signal.
Experiment [3] is described as follows: probe aNOTCH2 binding on compound microarray – biochemical, small-molecule microarray, 635/667 nm fluorescence, primary screen (AID 1121).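 Further: score merges feature fluorescence read at 667 nm with its signal to noise.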 To be noted: higher = more signal.
Experiment [4] concerns the target Carbonic anhydrase 2 (Homo sapiens) (UniProt P00918). As to the kind of experiment: compounds binding carbonic anhydrase 2 – biochemical, small-molecule microarray, Alexa647-labelled CAII, profiling panel (AID 1122). Conditions: CAII-A647 binding fluorescence, higher = more signal.
Experiment [5] in a line: COS7 lysate on small-molecule microarray, probe aHis, 635 nm (AID 1123).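 Further: z-score combines 667nm fluorescence intensity with signal-to-noise per printed compound spot.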 To be noted: COS7 cell lysate, fluorescence, higher = more signal.
Experiment [6] is described as follows: probe aLAP1 signal on lysate-treated microarray – cell lysate, small-molecule microarray, COS7 lysate, primary screen (AID 1124).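 Further: lysate comes from COS7 cells expressing LAP1 and is applied at 0.3 µg/mL; score merges spot fluorescence near 667 nm with signal-to-noise over triplicate slides.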 Conditions: probe aLAP1, fluorescence, higher = more signal.
For another experiment, the system named is Sam68 (KHDRBS1). As to the kind of experiment: compounds binding KHDRBS1 protein – biochemical, small-molecule microarray, 635 nm fluorescence, primary screen (AID 1125).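 Further: score merges 667 nm channel intensity with signal to noise over triplicate slides.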 Conditions: higher = more signal.
For experiment [7], the system named is Chordin-like protein 2 (CHRDL2). As to the kind of experiment: compounds binding chordin-like 2 – biochemical, small-molecule microarray, 635 nm fluorescence, primary screen (AID 1126).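 Further: printed compound slides probed with Chrdl2 protein at 4 µg/mL for 1 h at 4 C; score merges 667 nm emission intensity with signal to noise over three replicate slides.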 To be noted: fluorescence 635 nm, higher = more signal.
Experiment [8] addresses Concanavalin-A (Canavalia ensiformis) (UniProt P02866). The experiment in a line: compounds binding concanavalin A lectin – biochemical, small-molecule microarray, Alexa647 label, 635 nm, artefact control for SMM control protein annotation, primary screen (AID 1127).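 Further: z combines 667 nm emission intensity with signal-to-noise across three replicate slides.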 Conditions: ConA-A647 binding fluorescence, higher = more signal.

Concanavalin-A (Canavalia ensiformis), sequence (P02866 whole entry, looked up): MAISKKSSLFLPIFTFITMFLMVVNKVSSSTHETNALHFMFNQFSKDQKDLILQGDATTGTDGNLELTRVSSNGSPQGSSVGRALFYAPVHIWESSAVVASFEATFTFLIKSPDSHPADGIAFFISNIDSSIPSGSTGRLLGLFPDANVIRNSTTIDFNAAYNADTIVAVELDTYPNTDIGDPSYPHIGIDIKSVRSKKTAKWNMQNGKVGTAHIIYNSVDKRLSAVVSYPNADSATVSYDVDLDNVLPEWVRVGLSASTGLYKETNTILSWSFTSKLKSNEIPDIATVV

For the molecule `O=C(NCC(F)(F)F)[C@@H]1c2ccccc2C(=O)N(CC23CC4CC(CC(C4)C2)C3)[C@H]1c1ccc(CO)cc1`, the composite z-score was 0.15 with Albumin (Bos taurus); 0.0981 in experiment [2]; -0.147 in experiment [3]; 0.25 in experiment [4]; 0.699 in experiment [5]; 0.622 in experiment [6]. The composite z-score with Sam68 (KHDRBS1) worked out at 1.27; in [7] it was 0.162; in experiment [8], 0.734. Further, the composite Z-score in [1] was 0.251 (inactive).

For `C=CCC(OC(C)=O)[C@@H]1[C@@H](N(Cc2cc3ccccc3o2)C(=O)Cc2ccc(OC)cc2)c2cc(OCCCO)ccc2N1C(=O)Cc1ccc2ccccc2c1` (stereo not given in full), the composite z-score in the experiment with Albumin (Bos taurus) was 0.402; in [2] it was -0.0391; in experiment [3] it was -0.0424; in [4], -0.061; in experiment [5], 0.491; in experiment [6], -0.185. Also, the composite z-score with Sam68 (KHDRBS1) is -0.235; in experiment [7], -0.563; in experiment [8], 0.3. The composite Z-score in experiment [1] was -0.374 (inactive).

In the case of `COc1ccc(NN2C(C(O)c3ccc(OC)cc3)C=CC3C(=O)N(C4CCCCC4)C(=O)C32)cc1` (stereo not given), the composite z-score with Albumin (Bos taurus) is 0.828; in experiment [2], 0.124; in experiment [3], -0.0037; in [4], 0.405; in [5], 1.1; in experiment [6], 0.0023. Moreover, the composite z-score is 1.28 with Sam68 (KHDRBS1), -0.138 in experiment [7] and 0.872 in experiment [8]. Also, in experiment [1], the composite Z-score was 0.297 (inactive).

With `CCCCC(O)C1C=CC2C(=O)N(C)C(=O)C2N1Nc1ccccc1` (stereo not given), the composite z-score was 0.555 with Albumin (Bos taurus); 0.138 in experiment [2]; -0.0708 in experiment [3]; 0.72 in experiment [4]; 2.06 in experiment [5]; 0.182 in [6]. Also, the values for the composite z-score (in the experiment with Sam68 (KHDRBS1); in [7]; in experiment [8]) were 1.29, -0.107 and 0.31, respectively. Also, the composite Z-score in [1] was 0.267 (inactive).

For `C=CCC(OC(C)=O)[C@@H]1[C@@H](N(Cc2ccc(-c3cccc(C(F)(F)F)c3)o2)C(=O)c2cccc3ccccc23)c2cc(OCCCO)ccc2N1C(=O)c1ccc2ccccc2c1` (stereo not given in full), the composite z-score with Albumin (Bos taurus) is -0.119; in [2] it was 0.147; in experiment [3], -0.12; in experiment [4], 0.0138; in experiment [5] it was 0.289; in experiment [6], -0.278. The composite z-score was -0.351 in the experiment with Sam68 (KHDRBS1), 0.31 in experiment [7] and -0.0957 in experiment [8]. For the same molecule, in experiment [1], the composite Z-score is 0.115 (inactive).

As to `O=C1O[C@@H](c2ccccc2)[C@@H](c2ccccc2)N2[C@@H](c3ccc(OCCO)cc3)[C@]3(C(=O)Nc4ccc(C#CCCO)cc43)[C@@H](C(=O)Nc3nc4ccccc4s3)[C@H]12`, the composite z-score with Albumin (Bos taurus) was 0.844; in [2], 0.289; in [3], -0.148; in experiment [4] it was 0.458; in experiment [5] it was 1.48; in experiment [6], 0.426. Also, the composite z-score stood at 1.3 with Sam68 (KHDRBS1), 0.324 in experiment [7] and 1.09 in experiment [8]. Also, the composite Z-score in experiment [1] was 1.09 (inactive).

With `CCCCCN1CC=CC23O[C@@H]4C=CCOC(=O)[C@@H]4[C@H]2C(=O)N(CCCCCO)[C@@H]3C1=O` (stereo not given in full), the composite z-score with Albumin (Bos taurus) was 0.994; in [2], -0.137; in experiment [3], -0.146; in [4] it was 0.854; in experiment [5], 0.263; in [6], 0.0344. In addition, the composite z-score in the experiment on Sam68 (KHDRBS1) was -0.172; in experiment [7], -1.31; in experiment [8], -0.56. Further, the composite Z-score in experiment [1] is 0.358 (inactive).

On to `O=c1cccc(-c2ccccc2C(F)(F)F)o1`, for which the composite z-score is 0.747 in the experiment with Albumin (Bos taurus); 0.583 in experiment [2]; 0.581 in experiment [3]; 0.354 in [4]; 0.491 in experiment [5]; -0.148 in experiment [6]. Further, the composite z-score with Sam68 (KHDRBS1) was -0.519; in experiment [7], -0.223; in experiment [8] it was -0.407. Also, the composite Z-score in experiment [1] was 0.3 (inactive).

On to `CCCC=C(CCC)[C@@H](NS(=O)(=O)c1ccc(Cl)cc1)c1ccccc1`, for which the composite z-score in the experiment with Albumin (Bos taurus) was 0.046; in experiment [2], -0.056; in [3], 0.194; in experiment [4] it was 0.281; in experiment [5], 0.829; in [6] it was 1.28. For the same molecule, the figures for the composite z-score (with Sam68 (KHDRBS1); in [7]; in experiment [8]) were 0.127, -0.845 and 0.205, respectively. Besides, the composite Z-score in [1] was -0.0223 (inactive).

Consider `COCCOC(=O)N1C(=O)[C@@]2(c3cc(C#Cc4ccc(OC)cc4)ccc31)[C@H](C(=O)Nc1nc3ccccc3s1)[C@H]1C(=O)O[C@H](c3ccccc3)[C@H](c3ccccc3)N1[C@@H]2c1ccccc1OCCO`, for which the composite z-score was determined as 0.545 with Albumin (Bos taurus); 0.124 in experiment [2]; 0.159 in [3]; 0.547 in experiment [4]; 0.874 in [5]; 0.304 in experiment [6]. The figures for the composite z-score (with Sam68 (KHDRBS1); in experiment [7]; in [8]) were 0.997, 0.649 and 1.11, respectively. In addition, the composite Z-score in experiment [1] was -0.331 (inactive).

As for `Cc1ccc(S[C@]2(C(=O)NC3CC3)CC(=O)N(Cc3cc(C(F)(F)F)cc(C(F)(F)F)c3)[C@@H]2c2ccc(CO)cc2I)cc1`, the composite z-score was 0.0876 with Albumin (Bos taurus); -0.512 in experiment [2]; 0.381 in [3]; 0.554 in experiment [4]; 1.18 in [5]; 0.959 in [6]. For the same molecule, the composite z-score with Sam68 (KHDRBS1) worked out at 0.964; in experiment [7], 0.452; in experiment [8], 1.07. Also, the composite Z-score in experiment [1] was 0.193 (inactive).

Regarding `COCCOC(=O)N1C(=O)[C@@]2(c3cc(C#CC4=CCCCC4)ccc31)[C@H](c1ccc(OCCO)cc1)N1[C@H](c3ccccc3)[C@H](c3ccccc3)OC(=O)[C@H]1[C@@H]2C(=O)N1CCCCCCC1`, the composite z-score stood at 0.263 with Albumin (Bos taurus); 0.809 in [2]; 0.0784 in experiment [3]; 0.623 in experiment [4]; 2.41 in [5]; 0.903 in experiment [6]. Further, the composite z-score is 1.3 in the experiment with Sam68 (KHDRBS1), 0.91 in [7] and 1.11 in experiment [8]. The composite Z-score in experiment [1] was 2 (inactive).

With `[N-]=[N+]=NCc1ccccc1[C@@H]1OC(c2ccc(OCCCO)cc2)=N[C@]1(Cc1ccccc1)C(=O)NCc1ccccc1`, the composite z-score with Albumin (Bos taurus) was 0.937; in experiment [2], 0.0774; in [3] it was -0.0349; in experiment [4], 0.782; in experiment [5], 2.99; in experiment [6], 0.388. The composite z-score was 0.826 with Sam68 (KHDRBS1), -0.691 in [7] and 1.08 in experiment [8]. Further, in [1], the composite Z-score was -0.04 (inactive).

With `COCCOC(=O)N1C(=O)[C@@]2(c3cc(C#CC4(O)CCCCCC4)ccc31)[C@H](c1ccc(OCCO)cc1)N1[C@H](c3ccccc3)[C@H](c3ccccc3)OC(=O)[C@H]1[C@@H]2C(=O)N1CCCCCCC1`, the composite z-score amounted to 0.571 in the experiment with Albumin (Bos taurus); 1.14 in [2]; 0.0899 in experiment [3]; 0.357 in [4]; 2.47 in experiment [5]; 1.02 in experiment [6]. Further, the composite z-score with Sam68 (KHDRBS1) is 1.31; in experiment [7], 0.744; in experiment [8], 1.15. Further, the composite Z-score in experiment [1] is 1.12 (inactive).

On to `COCCOC(=O)N1C(=O)[C@@]2(c3cc(C#CCCO)ccc31)[C@H](c1ccccc1OCCO)N1[C@H](c3ccccc3)[C@H](c3ccccc3)OC(=O)[C@H]1[C@@H]2C(=O)N1CCc2cc(OC)c(OC)cc2C1`, for which the composite z-score with Albumin (Bos taurus) was 0.329; in [2], 0.0562; in [3], -0.101; in experiment [4] it was 0.4; in [5] it was 1.85; in experiment [6] it was 1.02. The composite z-score in the experiment with Sam68 (KHDRBS1) was 1.31; in [7] it was 0.469; in [8], 1.09. For the same molecule, the composite Z-score in experiment [1] was 0.339 (inactive).

Consider `C=C(COC)C(=O)CC[C@@H](OC(C)=O)c1ccc(OCCO)cc1`, for which the composite z-score with Albumin (Bos taurus) is -0.561; in experiment [2], 0.0426; in experiment [3], -0.125; in experiment [4] it was 0.648; in experiment [5], 0.206; in [6] it was -0.217. Also, the composite z-score in the experiment on Sam68 (KHDRBS1) is 0.744; in experiment [7], -0.127; in [8] it was 0.891. Besides, the composite Z-score in experiment [1] is 0.392 (inactive).
